This passage reports growth results from PubChem BioAssay (NCI).

Among the test systems are DU-145 prostate; K-562 leukemia; MALME-3M melanoma; MDA-MB-231 breast; RXF 393 renal; SF-268 CNS; SF-295 CNS; SF-539 CNS; M14 melanoma.
Holding throughout (experiment): NCI-60 one-dose screen, 48 h (100 = growth as untreated, 0 = no growth, -100 = all killed)
What all share (conditions): 10 µM unless noted

This is part of a sample that, as a whole, favours compounds with a hit. Of some 83,000 tested, about 20% had one in any assay.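 Cell lines were cultured in 96-well plates, exposed to a single compound concentration, and assessed for percent growth 48 hours later.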 A number with no mark means an inactive call. Active and inactive are the calls of the source. How the source made its calls: active means growth percent below 10; inactive means the rest.

In the case of `COc1cccc(-c2nn(-c3ccccc3)cc2-c2ccnc(NCCCNS(=O)(=O)c3ccc(Cl)cc3)c2)c1`, the growth with DU-145 prostate was 67.1%; in the assay with K-562 leukemia, 11.6%; in the assay with MALME-3M melanoma, 74.6%; in the assay with MDA-MB-231 breast, 23.5%; in the assay on RXF 393 renal it was 46.4%; in the assay on SF-268 CNS, 56.1%. Besides, the growth in the assay on SF-295 CNS is 24.2%; in the assay on SF-539 CNS it was 62.3%; in the assay with M14 melanoma it was 33.4%.
Take `N#CCCCCCn1c2ccccc2c2c3c(c4c5ccccc5n(CCCCCC#N)c4c21)C(=O)N(O)C3=O`: the growth in the assay with DU-145 prostate was 93.6%; in the assay on K-562 leukemia, 79.7%; with MALME-3M melanoma, 77.1%; in the assay with MDA-MB-231 breast, 32.3%; with RXF 393 renal, 80.8%; with SF-268 CNS, 70.3%. The values for the growth with SF-295 CNS, with SF-539 CNS and with M14 melanoma were 89.2%, 71% and 85.3%, respectively.
In the case of `CC1(c2ccccc2)OC1C(=O)O` (configuration not stated), the growth in the assay on DU-145 prostate was 108%; in the assay on K-562 leukemia, 111%; in the assay with MALME-3M melanoma, 88.5%; in the assay on MDA-MB-231 breast, 110%; in the assay on RXF 393 renal, 103%; with SF-268 CNS it was 106%. The growth was 101% with SF-295 CNS, 96.1% with SF-539 CNS and 95.2% with M14 melanoma.
With `CC/C(=N/NC(N)=O)c1ccccc1`, the growth in the assay with DU-145 prostate was 108%; in the assay on K-562 leukemia, 101%; in the assay with MALME-3M melanoma, 105%; with MDA-MB-231 breast, 102%; with RXF 393 renal, 108%; in the assay on SF-268 CNS, 107%. The growth with SF-295 CNS is 89.8%; with SF-539 CNS it was 95.1%; with M14 melanoma, 106%.
For the compound `COc1cccc(-c2nn(-c3ccccc3)cc2-c2ccnc(NCCNS(=O)(=O)c3ccc(C(F)(F)F)cc3)c2)c1`, the growth in the assay on DU-145 prostate is 46.6%; in the assay on K-562 leukemia, 3.79% (active); with MALME-3M melanoma, -17.9% (active); with MDA-MB-231 breast, 6.28% (active); in the assay with RXF 393 renal, -22.2% (active); in the assay on SF-268 CNS it was 36%. Besides, the growth in the assay with SF-295 CNS was 3.05% (active); in the assay with SF-539 CNS, 2.91% (active); in the assay on M14 melanoma, 13.6%.
With `COc1cccc(-c2nn(-c3ccccc3)cc2-c2ccnc(NCCCO)c2)c1`, the growth in the assay on DU-145 prostate was 63.8%; in the assay with K-562 leukemia, 8.63% (active); with MALME-3M melanoma, 51.4%; with MDA-MB-231 breast it was 38.4%; in the assay on RXF 393 renal, 47.6%; in the assay with SF-268 CNS, 53.7%. The values for the growth with SF-295 CNS, in the assay on SF-539 CNS and in the assay with M14 melanoma were 27.1%, 33.5% and 12.8%, respectively.
On to `O=S(=O)(NCCCNc1cc(-c2cn(-c3ccccc3)nc2-c2cccc(O)c2)ccn1)c1ccc(F)cc1`, for which the growth in the assay on DU-145 prostate is 59.5%; in the assay with K-562 leukemia it was 3% (active); with MALME-3M melanoma, 35.9%; with MDA-MB-231 breast, -0.971% (active); with RXF 393 renal it was 39.7%; in the assay on SF-268 CNS it was 44.5%. For the same compound, the growth in the assay on SF-295 CNS was 5.71% (active); in the assay on SF-539 CNS, 38.8%; in the assay with M14 melanoma, 26.6%.
As for `COc1cccc(-c2nn(-c3ccccc3)cc2-c2ccnc(NCCCN)c2)c1`, the growth with DU-145 prostate was 75.6%; with K-562 leukemia, 16.8%; in the assay on MALME-3M melanoma, 70.2%; in the assay with MDA-MB-231 breast, 33.7%; with RXF 393 renal it was 51.5%; in the assay with SF-268 CNS, 64%. Moreover, the growth is 44.7% with SF-295 CNS, 49.8% in the assay with SF-539 CNS and 26.1% in the assay on M14 melanoma.
With `O=C(NO)c1ccc(Cn2c(=O)n(CCc3ccc(O)cc3)c(=O)c3ccccc32)cc1`, the growth in the assay with DU-145 prostate is 42.1%; in the assay on K-562 leukemia, 24.9%; with MALME-3M melanoma, 39.3%; in the assay with MDA-MB-231 breast it was 39.1%; in the assay on RXF 393 renal, 29.8%; in the assay with SF-268 CNS, 59.2%. For the same compound, the growth is 79.1% in the assay with SF-295 CNS, 3.09% (active) in the assay with SF-539 CNS and 36.9% with M14 melanoma.
As for `COc1cc2ncnc(Nc3ccc(OCc4cccc(F)c4)c(Cl)c3)c2cc1NC(=O)C1CCCC1`, the growth with DU-145 prostate was 78.3%; in the assay on K-562 leukemia, 91.2%; with MALME-3M melanoma, 107%; with MDA-MB-231 breast it was 84.5%; with RXF 393 renal, 83%; with SF-268 CNS it was 89.1%. Also, the growth is 101% in the assay on SF-295 CNS, 96.1% in the assay with SF-539 CNS and 71.4% with M14 melanoma.
As to `CCN(CC)C(=O)CCCCCn1c2ccccc2c2c3c(c4c5ccccc5[nH]c4c21)C(=O)N(O)C3=O`, the growth in the assay on DU-145 prostate was 69%; in the assay on K-562 leukemia, 40.8%; with MALME-3M melanoma it was 102%; with MDA-MB-231 breast it was 42.9%; with RXF 393 renal, 45.6%; with SF-268 CNS, 51.6%. For the same compound, the values for the growth with SF-295 CNS, with SF-539 CNS and in the assay on M14 melanoma were 62.5%, 39.7% and 53.9%, respectively.
Consider `c1ccc2[nH]c(-c3ccc(Nc4nc(N5CCCCC5)nc(N5CCOCC5)n4)cc3)nc2c1`, for which the growth with DU-145 prostate was 39%; in the assay on K-562 leukemia, -6.74% (active); in the assay on MALME-3M melanoma, -50.2% (active); with MDA-MB-231 breast, 23.1%; with RXF 393 renal, -56.1% (active); in the assay on SF-268 CNS, 33.8%. The growth in the assay with SF-295 CNS was -51.4% (active); in the assay with SF-539 CNS, 7.95% (active); in the assay with M14 melanoma it was -24.5% (active).
Take `COC(=O)[C@]12CC[C@@H](C)[C@H](C)[C@@H]1C1=CC[C@@H]3[C@@]4(C)C[C@@H](O)OC[C@](C)(C=O)C4C(=O)C[C@@]3(C)[C@]1(C)CC2` (some centres not stated): the growth in the assay on DU-145 prostate was 14.5%; with K-562 leukemia, 3.89% (active); with MALME-3M melanoma, -8.79% (active); in the assay on MDA-MB-231 breast it was -14.9% (active); in the assay on RXF 393 renal, -7.01% (active); in the assay with SF-268 CNS it was 34.9%. For the same compound, the growth in the assay on SF-295 CNS is 1.62% (active); with SF-539 CNS, 7.45% (active); in the assay on M14 melanoma, 6.13% (active).
